Assays:
Assay in all cases: log2 ratio of Biotin-Ahx-Ub-VS probe labelling (fragment/DMSO); higher = less target engagement (more negative = stronger competition), active = hit call of the paper (q ≤ 0.05, log2 ratio ≤ -1)
Settings in all cases: compound concentration: 200 uM; treatment time: 3 h
USP42 = target: T1, USP42 (UniProt Q9H9J4)
T1 sequence (whole entry): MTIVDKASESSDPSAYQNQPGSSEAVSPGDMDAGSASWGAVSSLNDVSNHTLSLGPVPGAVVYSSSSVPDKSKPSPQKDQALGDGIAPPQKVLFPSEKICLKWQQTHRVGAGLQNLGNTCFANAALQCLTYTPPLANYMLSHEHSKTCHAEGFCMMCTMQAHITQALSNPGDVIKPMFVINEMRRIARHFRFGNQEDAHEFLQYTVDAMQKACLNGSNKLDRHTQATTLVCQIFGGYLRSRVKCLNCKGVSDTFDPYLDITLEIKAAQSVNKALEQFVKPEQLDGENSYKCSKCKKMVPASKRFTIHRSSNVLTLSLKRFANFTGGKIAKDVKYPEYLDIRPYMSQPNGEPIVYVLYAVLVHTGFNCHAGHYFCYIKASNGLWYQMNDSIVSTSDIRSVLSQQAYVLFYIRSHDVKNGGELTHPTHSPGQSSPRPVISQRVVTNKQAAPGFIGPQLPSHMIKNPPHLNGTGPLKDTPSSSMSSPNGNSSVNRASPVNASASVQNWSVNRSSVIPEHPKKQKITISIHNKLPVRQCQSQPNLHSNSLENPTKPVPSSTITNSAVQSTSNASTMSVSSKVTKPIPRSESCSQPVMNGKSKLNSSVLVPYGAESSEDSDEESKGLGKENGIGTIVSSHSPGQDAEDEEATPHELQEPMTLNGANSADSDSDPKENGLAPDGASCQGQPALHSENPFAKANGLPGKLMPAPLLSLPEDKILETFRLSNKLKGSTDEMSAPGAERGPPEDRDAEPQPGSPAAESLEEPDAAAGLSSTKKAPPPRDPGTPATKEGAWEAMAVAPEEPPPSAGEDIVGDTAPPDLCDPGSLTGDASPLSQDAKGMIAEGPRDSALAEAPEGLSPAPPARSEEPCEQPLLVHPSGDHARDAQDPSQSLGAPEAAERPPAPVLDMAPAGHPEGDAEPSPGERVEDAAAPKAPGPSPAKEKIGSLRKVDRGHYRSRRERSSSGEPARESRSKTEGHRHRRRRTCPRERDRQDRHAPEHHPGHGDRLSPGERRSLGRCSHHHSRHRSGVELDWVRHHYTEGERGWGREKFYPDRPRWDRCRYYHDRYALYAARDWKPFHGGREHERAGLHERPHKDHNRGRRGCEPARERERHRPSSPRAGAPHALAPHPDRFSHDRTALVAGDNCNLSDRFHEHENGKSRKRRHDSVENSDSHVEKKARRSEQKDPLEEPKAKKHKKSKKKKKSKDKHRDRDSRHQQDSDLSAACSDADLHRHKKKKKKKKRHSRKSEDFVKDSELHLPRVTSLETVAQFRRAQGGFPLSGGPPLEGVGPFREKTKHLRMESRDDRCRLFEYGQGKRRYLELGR
Outline: (§1)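 Fragment (200 µM) or vehicle was incubated for 3 h with triplicate HEK293T lysate samples of 495 µg, which were then treated with Biotin-Ahx-Ub-VS at 0.5 µM final for 1 h. Labelled DUBs were enriched on NeutrAvidin, digested with LysC and trypsin, and analysed by diaPASEF LC-MS/MS. Values are average log2 fragment/vehicle ratios from an unpaired t-test on global-median-normalised Spectronaut label-free quantities, using proteins with ≥2 unique peptides.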

USP46 = USP46 (UniProt P62068)
Outline: as §1

USP47 = target: T2, USP47 (UniProt Q96K76)
T2 sequence (whole entry): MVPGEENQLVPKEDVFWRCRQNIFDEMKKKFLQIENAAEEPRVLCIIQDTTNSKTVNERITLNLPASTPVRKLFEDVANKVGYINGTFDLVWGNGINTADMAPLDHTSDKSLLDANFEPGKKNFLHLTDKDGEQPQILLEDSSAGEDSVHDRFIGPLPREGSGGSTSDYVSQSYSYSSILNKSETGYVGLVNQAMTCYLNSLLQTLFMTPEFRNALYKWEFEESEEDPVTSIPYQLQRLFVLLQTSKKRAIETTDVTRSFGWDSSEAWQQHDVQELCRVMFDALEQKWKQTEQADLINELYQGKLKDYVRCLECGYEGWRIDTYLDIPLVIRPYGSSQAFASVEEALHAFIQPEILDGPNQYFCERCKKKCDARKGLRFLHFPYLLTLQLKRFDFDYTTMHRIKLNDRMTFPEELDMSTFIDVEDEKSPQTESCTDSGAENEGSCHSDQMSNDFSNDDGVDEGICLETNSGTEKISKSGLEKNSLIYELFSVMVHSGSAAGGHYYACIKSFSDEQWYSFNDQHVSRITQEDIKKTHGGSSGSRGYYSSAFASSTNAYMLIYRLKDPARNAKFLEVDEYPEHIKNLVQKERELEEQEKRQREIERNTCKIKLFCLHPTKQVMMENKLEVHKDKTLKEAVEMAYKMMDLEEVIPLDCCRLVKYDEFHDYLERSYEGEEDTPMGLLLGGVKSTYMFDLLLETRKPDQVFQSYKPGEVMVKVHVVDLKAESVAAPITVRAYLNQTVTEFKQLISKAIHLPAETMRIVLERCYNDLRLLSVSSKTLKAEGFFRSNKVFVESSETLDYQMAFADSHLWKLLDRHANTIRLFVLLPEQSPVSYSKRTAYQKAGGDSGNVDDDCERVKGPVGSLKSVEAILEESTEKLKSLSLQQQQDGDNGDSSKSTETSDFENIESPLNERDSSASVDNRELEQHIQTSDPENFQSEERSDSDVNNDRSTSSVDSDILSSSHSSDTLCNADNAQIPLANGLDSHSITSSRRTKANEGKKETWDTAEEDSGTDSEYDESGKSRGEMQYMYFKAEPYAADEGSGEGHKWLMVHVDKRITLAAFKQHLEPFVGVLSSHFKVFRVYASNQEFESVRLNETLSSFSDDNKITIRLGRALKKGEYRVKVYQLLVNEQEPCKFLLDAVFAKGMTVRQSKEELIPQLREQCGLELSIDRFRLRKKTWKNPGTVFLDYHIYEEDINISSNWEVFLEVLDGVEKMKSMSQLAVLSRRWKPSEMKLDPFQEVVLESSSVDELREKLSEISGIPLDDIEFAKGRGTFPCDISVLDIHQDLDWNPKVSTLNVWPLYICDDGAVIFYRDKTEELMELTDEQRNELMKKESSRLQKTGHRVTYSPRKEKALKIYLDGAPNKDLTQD
Outline: as §1

USP48 = target: T3, USP48 (UniProt Q86UV5)
T3 sequence (whole entry): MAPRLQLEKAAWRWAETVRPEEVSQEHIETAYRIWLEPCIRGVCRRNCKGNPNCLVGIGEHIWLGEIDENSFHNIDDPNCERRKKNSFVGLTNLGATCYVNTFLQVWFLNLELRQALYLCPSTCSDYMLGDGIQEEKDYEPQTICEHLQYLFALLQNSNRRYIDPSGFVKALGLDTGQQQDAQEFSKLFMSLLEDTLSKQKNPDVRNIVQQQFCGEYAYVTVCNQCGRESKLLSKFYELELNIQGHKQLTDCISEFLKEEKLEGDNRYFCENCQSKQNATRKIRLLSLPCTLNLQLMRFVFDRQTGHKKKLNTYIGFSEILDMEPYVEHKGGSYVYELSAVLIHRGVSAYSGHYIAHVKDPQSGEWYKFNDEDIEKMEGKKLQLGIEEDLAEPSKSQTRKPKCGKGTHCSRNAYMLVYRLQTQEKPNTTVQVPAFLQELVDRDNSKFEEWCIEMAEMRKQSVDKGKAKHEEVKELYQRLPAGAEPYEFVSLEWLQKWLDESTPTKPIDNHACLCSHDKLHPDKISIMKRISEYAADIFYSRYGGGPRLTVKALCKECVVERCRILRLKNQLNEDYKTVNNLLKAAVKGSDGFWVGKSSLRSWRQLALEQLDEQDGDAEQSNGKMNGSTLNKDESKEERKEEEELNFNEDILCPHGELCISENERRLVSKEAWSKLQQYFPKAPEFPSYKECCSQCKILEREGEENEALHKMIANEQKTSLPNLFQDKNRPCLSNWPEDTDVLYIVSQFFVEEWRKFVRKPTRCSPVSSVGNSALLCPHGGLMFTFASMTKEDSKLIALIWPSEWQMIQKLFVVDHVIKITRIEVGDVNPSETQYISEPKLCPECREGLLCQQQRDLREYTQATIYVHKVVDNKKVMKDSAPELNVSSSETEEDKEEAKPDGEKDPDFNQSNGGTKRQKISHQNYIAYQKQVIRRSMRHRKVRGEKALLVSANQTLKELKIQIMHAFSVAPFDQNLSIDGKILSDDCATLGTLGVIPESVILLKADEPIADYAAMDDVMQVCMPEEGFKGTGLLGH
Outline: as §1

USP5 = target: T4, USP5 (UniProt P45974)
T4 sequence (whole entry): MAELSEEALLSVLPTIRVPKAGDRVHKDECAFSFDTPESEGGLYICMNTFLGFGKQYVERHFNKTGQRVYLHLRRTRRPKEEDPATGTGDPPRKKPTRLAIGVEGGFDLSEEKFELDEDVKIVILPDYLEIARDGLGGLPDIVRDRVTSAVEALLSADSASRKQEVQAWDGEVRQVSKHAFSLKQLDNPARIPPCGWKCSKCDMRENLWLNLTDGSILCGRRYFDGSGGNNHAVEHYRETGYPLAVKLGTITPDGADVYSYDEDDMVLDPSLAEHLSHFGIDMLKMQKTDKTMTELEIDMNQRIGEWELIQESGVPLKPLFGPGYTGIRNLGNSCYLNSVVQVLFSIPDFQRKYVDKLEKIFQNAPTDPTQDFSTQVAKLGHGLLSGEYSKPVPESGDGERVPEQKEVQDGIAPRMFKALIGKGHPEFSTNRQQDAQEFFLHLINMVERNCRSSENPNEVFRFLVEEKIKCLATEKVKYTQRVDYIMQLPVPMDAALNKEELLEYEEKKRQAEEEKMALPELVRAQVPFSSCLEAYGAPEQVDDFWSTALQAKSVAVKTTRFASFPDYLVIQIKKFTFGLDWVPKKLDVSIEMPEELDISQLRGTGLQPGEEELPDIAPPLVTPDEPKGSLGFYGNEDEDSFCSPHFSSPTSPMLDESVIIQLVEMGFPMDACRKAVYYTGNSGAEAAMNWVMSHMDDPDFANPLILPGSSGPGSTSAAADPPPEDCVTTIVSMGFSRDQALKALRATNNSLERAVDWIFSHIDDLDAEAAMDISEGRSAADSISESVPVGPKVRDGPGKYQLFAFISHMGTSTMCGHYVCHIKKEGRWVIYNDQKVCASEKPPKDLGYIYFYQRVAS
Outline: as §1

USP54 = USP54 (UniProt Q70EL1)
Outline: as §1

USP7 = USP7 (UniProt Q93009)
Outline: as §1

USP8 = target: T5, USP8 (UniProt P40818)
T5 sequence (whole entry): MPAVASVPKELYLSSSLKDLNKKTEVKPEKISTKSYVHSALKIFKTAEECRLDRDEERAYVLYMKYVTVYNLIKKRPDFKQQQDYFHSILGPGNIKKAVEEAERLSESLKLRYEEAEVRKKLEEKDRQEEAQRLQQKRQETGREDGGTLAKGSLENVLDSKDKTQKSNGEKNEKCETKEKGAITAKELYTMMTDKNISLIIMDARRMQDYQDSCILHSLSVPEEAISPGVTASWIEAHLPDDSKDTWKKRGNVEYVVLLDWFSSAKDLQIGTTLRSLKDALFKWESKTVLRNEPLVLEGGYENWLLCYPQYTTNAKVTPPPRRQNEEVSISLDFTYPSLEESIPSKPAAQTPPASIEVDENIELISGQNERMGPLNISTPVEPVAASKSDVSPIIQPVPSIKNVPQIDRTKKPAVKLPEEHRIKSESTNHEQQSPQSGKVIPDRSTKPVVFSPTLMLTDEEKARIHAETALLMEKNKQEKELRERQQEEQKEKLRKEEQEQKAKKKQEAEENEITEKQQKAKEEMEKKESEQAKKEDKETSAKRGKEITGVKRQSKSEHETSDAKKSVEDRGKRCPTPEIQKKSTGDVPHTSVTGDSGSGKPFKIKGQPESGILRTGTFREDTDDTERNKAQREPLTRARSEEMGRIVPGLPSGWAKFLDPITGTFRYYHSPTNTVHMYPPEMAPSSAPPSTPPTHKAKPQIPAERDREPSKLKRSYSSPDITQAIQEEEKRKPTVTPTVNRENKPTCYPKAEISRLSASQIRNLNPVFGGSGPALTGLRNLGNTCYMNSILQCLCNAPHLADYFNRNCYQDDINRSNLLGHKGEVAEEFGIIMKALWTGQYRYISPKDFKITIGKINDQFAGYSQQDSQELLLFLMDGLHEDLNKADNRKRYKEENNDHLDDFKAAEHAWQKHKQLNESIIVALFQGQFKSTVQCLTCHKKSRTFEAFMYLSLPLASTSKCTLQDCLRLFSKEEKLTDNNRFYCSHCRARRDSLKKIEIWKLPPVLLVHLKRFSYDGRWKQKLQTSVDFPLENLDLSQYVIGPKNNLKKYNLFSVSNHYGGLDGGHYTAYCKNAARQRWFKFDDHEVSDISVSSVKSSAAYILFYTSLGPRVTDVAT
Outline: as §1

USP9X = USP9X (UniProt Q93008)
Outline: as §1

UniProt O00487 = target: UniProt O00487
Outline: as §1

Measured: log2 ratio of Biotin-Ahx-Ub-VS probe labelling

Sequence of UniProt O00487 (O00487 whole entry): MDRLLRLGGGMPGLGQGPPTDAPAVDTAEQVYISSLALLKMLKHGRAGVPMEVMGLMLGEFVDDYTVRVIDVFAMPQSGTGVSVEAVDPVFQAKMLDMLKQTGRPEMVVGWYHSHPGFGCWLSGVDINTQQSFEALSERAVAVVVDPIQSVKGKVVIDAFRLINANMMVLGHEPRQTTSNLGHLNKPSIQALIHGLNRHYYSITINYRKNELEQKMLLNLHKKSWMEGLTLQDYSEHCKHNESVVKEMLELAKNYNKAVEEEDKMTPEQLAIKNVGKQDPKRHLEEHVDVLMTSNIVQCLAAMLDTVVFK
Sequence of USP54 (Q70EL1 whole entry): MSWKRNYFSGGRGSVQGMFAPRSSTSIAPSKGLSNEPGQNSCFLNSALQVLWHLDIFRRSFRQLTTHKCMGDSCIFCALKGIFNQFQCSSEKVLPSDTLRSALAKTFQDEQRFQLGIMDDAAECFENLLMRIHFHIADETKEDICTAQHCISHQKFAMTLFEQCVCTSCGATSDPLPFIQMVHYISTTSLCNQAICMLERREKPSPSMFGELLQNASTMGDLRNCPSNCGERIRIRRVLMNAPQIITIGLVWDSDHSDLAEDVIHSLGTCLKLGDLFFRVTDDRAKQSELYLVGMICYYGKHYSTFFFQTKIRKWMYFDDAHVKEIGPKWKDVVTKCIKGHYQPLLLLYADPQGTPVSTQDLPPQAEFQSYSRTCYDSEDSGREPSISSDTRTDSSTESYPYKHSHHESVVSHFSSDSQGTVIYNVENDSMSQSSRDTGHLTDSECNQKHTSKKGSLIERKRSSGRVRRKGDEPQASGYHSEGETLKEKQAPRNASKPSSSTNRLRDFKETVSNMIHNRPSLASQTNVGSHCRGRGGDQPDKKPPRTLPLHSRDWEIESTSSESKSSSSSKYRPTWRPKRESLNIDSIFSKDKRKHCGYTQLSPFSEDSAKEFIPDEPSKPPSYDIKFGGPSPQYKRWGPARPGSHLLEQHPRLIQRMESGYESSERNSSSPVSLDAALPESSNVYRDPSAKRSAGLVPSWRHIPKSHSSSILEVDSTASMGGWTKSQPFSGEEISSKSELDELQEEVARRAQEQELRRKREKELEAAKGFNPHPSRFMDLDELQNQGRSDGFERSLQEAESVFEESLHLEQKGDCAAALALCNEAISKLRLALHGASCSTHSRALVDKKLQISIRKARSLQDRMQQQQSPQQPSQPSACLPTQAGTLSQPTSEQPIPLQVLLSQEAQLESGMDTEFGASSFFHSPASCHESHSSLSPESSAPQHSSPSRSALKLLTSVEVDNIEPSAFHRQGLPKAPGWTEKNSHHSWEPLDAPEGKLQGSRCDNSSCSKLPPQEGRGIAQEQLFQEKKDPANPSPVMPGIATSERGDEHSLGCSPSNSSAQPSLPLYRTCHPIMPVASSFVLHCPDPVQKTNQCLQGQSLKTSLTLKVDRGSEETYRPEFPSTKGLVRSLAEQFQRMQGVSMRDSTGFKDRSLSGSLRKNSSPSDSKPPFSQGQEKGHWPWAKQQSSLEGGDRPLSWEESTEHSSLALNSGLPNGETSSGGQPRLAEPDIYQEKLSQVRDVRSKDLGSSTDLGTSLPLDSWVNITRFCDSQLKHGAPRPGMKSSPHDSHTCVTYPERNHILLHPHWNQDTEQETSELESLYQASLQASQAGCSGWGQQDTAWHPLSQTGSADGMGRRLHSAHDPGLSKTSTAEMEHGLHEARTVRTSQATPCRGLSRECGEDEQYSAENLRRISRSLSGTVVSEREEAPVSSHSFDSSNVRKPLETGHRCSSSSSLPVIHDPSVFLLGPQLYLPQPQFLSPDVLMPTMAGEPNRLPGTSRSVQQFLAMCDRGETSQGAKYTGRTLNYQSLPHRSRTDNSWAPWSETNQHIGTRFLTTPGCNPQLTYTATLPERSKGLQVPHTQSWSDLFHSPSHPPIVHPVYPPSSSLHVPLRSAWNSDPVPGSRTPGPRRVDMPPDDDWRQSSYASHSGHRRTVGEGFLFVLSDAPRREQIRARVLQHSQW
Sequence of USP46 (P62068 whole entry): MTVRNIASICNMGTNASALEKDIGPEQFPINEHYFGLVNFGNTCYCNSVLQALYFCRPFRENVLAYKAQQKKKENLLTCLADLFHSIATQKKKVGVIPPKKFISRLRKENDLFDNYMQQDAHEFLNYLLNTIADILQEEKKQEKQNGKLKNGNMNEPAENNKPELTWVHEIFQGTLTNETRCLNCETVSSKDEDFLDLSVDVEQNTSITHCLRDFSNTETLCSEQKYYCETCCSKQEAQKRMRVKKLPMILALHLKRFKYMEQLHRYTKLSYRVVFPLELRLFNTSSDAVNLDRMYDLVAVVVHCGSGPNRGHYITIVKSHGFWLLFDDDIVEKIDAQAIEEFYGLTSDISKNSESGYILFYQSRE
Sequence of USP9X (Q93008 whole entry): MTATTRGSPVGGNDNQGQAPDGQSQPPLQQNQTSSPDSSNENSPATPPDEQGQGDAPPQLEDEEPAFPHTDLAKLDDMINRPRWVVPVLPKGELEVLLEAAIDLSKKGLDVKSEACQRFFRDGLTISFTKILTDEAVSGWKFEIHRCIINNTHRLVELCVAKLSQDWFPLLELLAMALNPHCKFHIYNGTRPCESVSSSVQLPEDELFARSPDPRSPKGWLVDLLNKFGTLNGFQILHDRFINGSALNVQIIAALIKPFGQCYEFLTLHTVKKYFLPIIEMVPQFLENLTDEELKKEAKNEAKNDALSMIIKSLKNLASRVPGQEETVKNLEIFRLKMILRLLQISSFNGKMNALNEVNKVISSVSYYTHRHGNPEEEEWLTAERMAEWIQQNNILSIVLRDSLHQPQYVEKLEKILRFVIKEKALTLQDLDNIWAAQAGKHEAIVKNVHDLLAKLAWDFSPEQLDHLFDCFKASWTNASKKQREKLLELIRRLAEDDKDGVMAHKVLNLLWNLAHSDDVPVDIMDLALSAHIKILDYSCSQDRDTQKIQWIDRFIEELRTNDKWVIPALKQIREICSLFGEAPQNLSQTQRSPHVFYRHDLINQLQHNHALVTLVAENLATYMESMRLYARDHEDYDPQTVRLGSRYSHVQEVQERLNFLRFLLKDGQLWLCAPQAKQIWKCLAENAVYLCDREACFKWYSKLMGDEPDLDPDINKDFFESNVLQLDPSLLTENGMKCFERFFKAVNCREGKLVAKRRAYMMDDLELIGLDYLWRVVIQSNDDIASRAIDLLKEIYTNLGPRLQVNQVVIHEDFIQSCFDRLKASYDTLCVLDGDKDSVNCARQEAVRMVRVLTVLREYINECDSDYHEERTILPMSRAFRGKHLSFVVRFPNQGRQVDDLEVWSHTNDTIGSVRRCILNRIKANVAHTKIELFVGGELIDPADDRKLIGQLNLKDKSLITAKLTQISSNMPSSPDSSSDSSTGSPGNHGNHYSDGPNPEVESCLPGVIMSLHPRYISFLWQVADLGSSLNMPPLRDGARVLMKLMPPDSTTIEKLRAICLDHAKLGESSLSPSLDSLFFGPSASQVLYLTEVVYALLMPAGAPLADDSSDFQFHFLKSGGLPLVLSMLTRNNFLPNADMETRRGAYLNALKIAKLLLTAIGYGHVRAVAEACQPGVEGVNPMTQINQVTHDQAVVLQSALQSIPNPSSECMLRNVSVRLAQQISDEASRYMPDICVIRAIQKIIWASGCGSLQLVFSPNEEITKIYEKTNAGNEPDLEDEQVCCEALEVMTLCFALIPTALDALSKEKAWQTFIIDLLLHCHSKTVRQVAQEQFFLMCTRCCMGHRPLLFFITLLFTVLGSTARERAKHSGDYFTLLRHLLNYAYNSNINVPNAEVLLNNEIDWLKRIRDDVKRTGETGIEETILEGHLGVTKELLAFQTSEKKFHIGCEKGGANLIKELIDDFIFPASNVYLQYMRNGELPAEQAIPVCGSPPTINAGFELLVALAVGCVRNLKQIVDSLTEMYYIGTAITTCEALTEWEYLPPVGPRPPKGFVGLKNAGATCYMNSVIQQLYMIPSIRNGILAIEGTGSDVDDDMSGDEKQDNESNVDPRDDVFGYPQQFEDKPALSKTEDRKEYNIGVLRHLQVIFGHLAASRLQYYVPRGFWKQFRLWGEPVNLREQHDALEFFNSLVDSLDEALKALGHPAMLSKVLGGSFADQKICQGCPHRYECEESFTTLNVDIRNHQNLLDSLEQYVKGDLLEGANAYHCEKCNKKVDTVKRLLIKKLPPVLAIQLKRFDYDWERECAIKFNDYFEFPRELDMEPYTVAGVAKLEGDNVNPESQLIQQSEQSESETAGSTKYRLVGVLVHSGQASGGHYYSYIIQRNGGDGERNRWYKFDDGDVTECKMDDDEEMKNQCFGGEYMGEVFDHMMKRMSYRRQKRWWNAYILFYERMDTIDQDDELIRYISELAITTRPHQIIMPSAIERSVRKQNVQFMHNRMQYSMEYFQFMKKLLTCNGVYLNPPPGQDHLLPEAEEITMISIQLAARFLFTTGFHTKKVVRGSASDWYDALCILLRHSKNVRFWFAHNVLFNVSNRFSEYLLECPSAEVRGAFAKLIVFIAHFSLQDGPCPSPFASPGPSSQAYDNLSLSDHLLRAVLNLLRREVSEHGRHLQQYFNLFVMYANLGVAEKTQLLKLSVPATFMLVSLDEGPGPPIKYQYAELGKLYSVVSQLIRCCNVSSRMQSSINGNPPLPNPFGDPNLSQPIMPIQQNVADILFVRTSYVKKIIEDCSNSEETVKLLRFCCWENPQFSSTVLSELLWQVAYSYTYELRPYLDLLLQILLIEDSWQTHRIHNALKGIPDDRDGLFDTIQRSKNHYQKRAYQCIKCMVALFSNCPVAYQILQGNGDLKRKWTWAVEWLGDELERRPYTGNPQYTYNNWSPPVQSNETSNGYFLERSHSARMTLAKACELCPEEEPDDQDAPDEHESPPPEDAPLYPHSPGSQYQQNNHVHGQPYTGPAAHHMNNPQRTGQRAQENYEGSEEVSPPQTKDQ

O=C(CCl)Nc1cc2c(cc1Cl)OCCCO2
inactive: USP42 0.621 | USP46 0.0317 | USP47 -0.676 | USP48 -0.438 | USP5 0.232 | USP54 -0.0568 | USP7 -0.0845 | USP8 -0.029 | USP9X 0.118 | UniProt O00487 -0.147

— the supplement of paper PMC11732987, “Enantioselective OTUD7B fragment discovery through chemoproteomics screening and high-throughput optimisation” (Communications Chemistry, 2025)
